Test results published in PubChem BioAssay (NCATS).
Values joined by “and” are separate entries in the source; they are usually repeats but may differ in a detail not shown here. Identical values can stand only once. Results filed as inconclusive are left out. The source holds several records for some structures; these can differ, active in one and inactive in another. Active and inactive are the calls of the source. Unless noted, the call rests on the fitted dose curve; in most records, active means well fitted curve in the direction sought with a large enough effect; inconclusive means small, poorly fitted or top-dose-only effect, or another doubt; inactive means no such curve, though single readings can be large; an effect the other way counts as inactive or inconclusive.

What was measured:
[1] = qHTS to identify inhibitors of the type 1 interferon - major histocompatibility complex class I in skeletal muscle: primary screen against the NCATS Mechanism Interrogation Plate v5.0 (MIPE) Libary (AID 1347411);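 further: plate controls were vehicle for no effect and reference inhibitor for full effect; nearly all actives have a fitted effect of over 65% in size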
Method in brief: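 Cells were genome-edited human myoblasts carrying a HiBit tag on endogenous HLA-B. They were treated with IFN-beta (4.0 ng/ml) and titrated compounds (top 46 uM) for 24 hrs before lytic HiBiT detection.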

[2] = biological target: Calcium and integrin-binding protein 1 (Homo sapiens) (UniProt Q99828); test: Primary qHTS for Identification of Calcium Integrin Binding Protein 1 (CIB1) Competitor (AID 1508620);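 further: GST tagged CIB1 binding a fluorescein labelled alphaIIb integrin peptide tracer; top concentration of the series differs between compounds; on the % scale 0 is the no-effect control and ±100 the full control effect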
Method in brief: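 Fluorescence polarization competition: GST-tagged CIB1 (1 uM final) preincubated with compound 15 min at room temperature, then FITC-labelled alphaIIb peptide (100 nM final) added. After 15 min at room temperature, polarization read at Ex 480/Em 540.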

[3] = Primary qHTS for small molecule stabilizers of the endoplasmic reticulum resident proteome: Secreted ER Calcium Modulated Protein (SERCaMP) assay (AID 1508630); further: potency means the concentration at half of the fitted maximal effect; on activity change, negative = inhibition: on the % scale 0 is the no-effect control and ±100 the full control effect
Method in brief: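 GLuc-SERCaMP-expressing SH-SY5Y cells, pretreated 16 h with compound, are challenged with thapsigargin to empty ER calcium stores; after 4 h, coelenterazine is added directly to the medium and luminescence is imaged.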

[4] = Primary qHTS for inhibitors of nuclear receptor binding SET domain protein 2 (NSD2) in an isogenic RCH-ACV NSD2 p.E1099K mutant (9B) (AID 1645876); further: nearly all actives have a fitted effect of over 70% in size; further: potency means the concentration at half of the fitted maximal effect
[5] = Primary qHTS for inhibitors of nuclear receptor binding SET domain protein 2 (NSD2) in an RCH-ACV wild type WT cells (2C) (AID 1645877); further: nearly all actives have a fitted effect of over 70% in size; further: potency means the concentration at half of the fitted maximal effect
[6] = biological target: Cytochrome P450 2D6 (Homo sapiens) (UniProt P10635); test: Cytochrome P450 family 2 subfamily D member 6 (CYP2D6) small molecule antagonists: luciferase biochemical (cell-free) qHTS assay (AID 1645840; active means well fitted curve in the direction sought with a large enough effect in the repeat runs; an effect the other way counts as inactive or inconclusive; further: nearly all actives have a fitted effect of over 55% in size; further: potency means the concentration at half of the fitted maximal effect; on activity change, negative = inhibition: series mostly up to about 57 µM; on the % scale 0 is the no-effect control and ±100 the full control effect)
Method in brief: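 P450-Glo luminescent screen: recombinant CYP2D6 enzyme–proluciferin substrate mix preincubated with compound 10 min at room temperature, then NADPH regeneration added for 1 h at room temperature. Detection reagent added for 20 min; luciferin light read as relative luminescence units.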

[7] = biological target: Cytochrome P450 2C9 (Homo sapiens) (UniProt P11712); test: Cytochrome P450 family 2 subfamily C member 9 (CYP2C9) small molecule antagonists: luciferase biochemical (cell-free) qHTS assay (AID 1645842; active means well fitted curve in the direction sought with a large enough effect in the repeat runs; an effect the other way counts as inactive or inconclusive; further: nearly all actives have a fitted effect of over 55% in size; further: potency means the concentration at half of the fitted maximal effect)
Method in brief: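 Luminescence, after 20 min with luciferin detection reagent, reflected CYP2C9 turnover during a 1 h NADPH-driven reaction at 37C. Enzyme-substrate mix contained 0.4% bovine serum albumin and was preincubated with compound 10 min at room temperature.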

[8] = biological target: Protein phosphatase 1D (Homo sapiens) (UniProt O15297); test: RapidFire Mass Spectrometry qHTS Assay for Modulators of WT P53-Induced Phosphatase 1 (WIP1) (AID 1347424);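 further: amount of dephosphorylated VEPPL-S-QETFS peptide product formed by WIP1; series mostly up to about 63 µM; plate controls were DMSO wells for no effect and GSK830371 inhibitor control at 10 µM for full effect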
Method in brief: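 10 nM WIP1 preincubated with compounds 1 hr at room temperature in pH 7.5 Tris buffer with 30 mM MgCl2, 1 mM TCEP; 2 uM VEPPL-pS-QETFS phosphopeptide for 5 min, formic acid quench; dephosphorylated product quantified by RapidFire MS against labelled standard.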

[9] = biological target: Protein phosphatase 1D (Homo sapiens) (UniProt O15297); test: Rhodamine-PBP qHTS Assay for Modulators of WT P53-Induced Phosphatase 1 (WIP1) (AID 1347425); further: % of control where 0% means no effect
Method in brief: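 WIP1 (5 nM final) was preincubated with compound for 1 hour at room temperature. It then dephosphorylated 10 uM VEPPL-pS-QETFS peptide in Tris-HCl pH 7.5 with 30 mM MgCl2. Released Pi was detected by 10 uM Rh-PBP fluorescence (ex 525/em 598 nm) read at 1-min intervals for 11 min, as delta f1 - f0.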

[10] = Primary qHTS for inhibitors of La Crosse Virus (LACV) - induced cell death in SH-SY5Y cells (AID 1508616);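 further: top concentration of the series differs between compounds; 0% = infected DMSO wells and 100% = uninfected DMSO wells; higher means more rescue of cells from virus-induced death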
Method in brief: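 Readout was luminescence from ATPLite 1step added after a 6-day LACV infection (0.01 MOI) of SH-SY5Y cells that had received pin-transferred compound 24 hr after seeding.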

[11] = A High-Content qHTS Against Drug Library for the Identification of Small Molecules that Inhibit DYT1 Early Onset Primary Dystonia-Associated Cell Pathology (AID 1645839; calls by dose curve; further: series mostly up to about 46 µM)
Method in brief: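 Flp-In T-REx 293 cells with tetracycline-inducible EGFP-delE hTOR1A (WT EGFP-hTOR1A as reference), 800 cells/well; compound added with tetracycline, 48 h at 37 C. Fixed, permeabilized cells imaged; %pathology (punctate TorsinA) primary, cell count counterscreen.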

[12] = biological target: Single-stranded DNA cytosine deaminase (Homo sapiens) (UniProt Q9GZX7); test: Validation qHTS assay for inhibitors of Activation Induced Cytidine Deaminase (AID): AID signal (AID 1347429); further: on the % scale 0 is the no-effect control and ±100 the full control effect
Method in brief: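 In this coupled qHTS, AID deaminates a FRET-labelled ssDNA substrate in the presence of UDG over 4 hr at room temperature. Compounds span up to 114 uM final.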

Sequence of Protein phosphatase 1D (Homo sapiens) (O15297 whole entry, looked up): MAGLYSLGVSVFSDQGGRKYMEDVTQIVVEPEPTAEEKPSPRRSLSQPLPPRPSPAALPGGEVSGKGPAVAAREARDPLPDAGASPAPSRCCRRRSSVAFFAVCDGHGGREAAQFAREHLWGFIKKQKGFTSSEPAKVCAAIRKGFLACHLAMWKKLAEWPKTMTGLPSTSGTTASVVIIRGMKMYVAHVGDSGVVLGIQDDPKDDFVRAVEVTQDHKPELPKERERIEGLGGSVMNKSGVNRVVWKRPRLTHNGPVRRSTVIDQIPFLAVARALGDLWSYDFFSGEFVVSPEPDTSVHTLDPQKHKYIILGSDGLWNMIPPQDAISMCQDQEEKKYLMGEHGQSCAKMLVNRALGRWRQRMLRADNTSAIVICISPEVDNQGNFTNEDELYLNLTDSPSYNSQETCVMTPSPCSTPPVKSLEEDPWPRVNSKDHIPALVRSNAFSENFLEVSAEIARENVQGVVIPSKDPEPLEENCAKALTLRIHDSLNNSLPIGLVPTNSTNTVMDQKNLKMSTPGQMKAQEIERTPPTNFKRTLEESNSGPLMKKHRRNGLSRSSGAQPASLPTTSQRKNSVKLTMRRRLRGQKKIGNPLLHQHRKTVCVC
Sequence of Cytochrome P450 2C9 (Homo sapiens) (P11712 whole entry, looked up): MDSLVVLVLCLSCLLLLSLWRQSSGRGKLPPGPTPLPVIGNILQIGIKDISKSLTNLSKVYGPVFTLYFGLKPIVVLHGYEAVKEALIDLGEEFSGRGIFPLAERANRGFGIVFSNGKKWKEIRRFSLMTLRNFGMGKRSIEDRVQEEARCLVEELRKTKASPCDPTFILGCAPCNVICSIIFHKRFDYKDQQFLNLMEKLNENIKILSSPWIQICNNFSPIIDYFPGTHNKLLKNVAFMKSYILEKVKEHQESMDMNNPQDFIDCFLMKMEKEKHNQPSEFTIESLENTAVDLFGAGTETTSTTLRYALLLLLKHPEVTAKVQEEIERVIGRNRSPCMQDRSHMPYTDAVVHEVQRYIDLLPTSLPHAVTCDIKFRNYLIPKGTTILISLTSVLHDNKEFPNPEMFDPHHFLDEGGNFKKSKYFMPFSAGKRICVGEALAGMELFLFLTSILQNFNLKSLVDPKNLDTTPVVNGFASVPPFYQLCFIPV
Sequence of Calcium and integrin-binding protein 1 (Homo sapiens) (Q99828 whole entry, looked up): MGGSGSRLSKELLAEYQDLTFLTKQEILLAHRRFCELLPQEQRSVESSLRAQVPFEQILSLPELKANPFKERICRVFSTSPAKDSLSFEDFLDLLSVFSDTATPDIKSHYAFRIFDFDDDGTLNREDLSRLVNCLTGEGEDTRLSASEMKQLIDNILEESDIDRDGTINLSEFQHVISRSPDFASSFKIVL
Sequence of Cytochrome P450 2D6 (Homo sapiens) (P10635 whole entry, looked up): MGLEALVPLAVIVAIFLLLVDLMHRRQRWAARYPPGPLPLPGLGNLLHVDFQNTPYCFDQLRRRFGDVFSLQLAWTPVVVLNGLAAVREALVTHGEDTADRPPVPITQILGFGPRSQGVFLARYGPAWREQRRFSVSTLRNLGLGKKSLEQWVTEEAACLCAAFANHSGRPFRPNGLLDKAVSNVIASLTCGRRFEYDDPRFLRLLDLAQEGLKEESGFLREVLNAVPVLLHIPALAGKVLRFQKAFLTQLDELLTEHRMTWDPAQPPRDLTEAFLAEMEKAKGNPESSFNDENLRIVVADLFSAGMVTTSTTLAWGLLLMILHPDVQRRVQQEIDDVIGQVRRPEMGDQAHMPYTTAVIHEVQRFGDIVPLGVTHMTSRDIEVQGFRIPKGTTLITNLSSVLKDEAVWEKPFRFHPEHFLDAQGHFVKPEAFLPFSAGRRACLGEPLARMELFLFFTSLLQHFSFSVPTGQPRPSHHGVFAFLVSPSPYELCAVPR
Sequence of Single-stranded DNA cytosine deaminase (Homo sapiens) (Q9GZX7 whole entry, looked up): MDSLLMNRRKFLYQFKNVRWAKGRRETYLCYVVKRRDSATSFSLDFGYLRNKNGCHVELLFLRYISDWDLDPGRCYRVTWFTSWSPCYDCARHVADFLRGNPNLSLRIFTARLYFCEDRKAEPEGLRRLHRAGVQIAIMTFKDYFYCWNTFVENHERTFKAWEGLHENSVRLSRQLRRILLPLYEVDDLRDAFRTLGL

C[Se]CCC(N)C(=O)O (stereo unspecified)
inactive: Potency [1] | Potency [2] | Potency [3] | Potency [4] | Potency [5]

COc1ccc(C2(C#N)CCC(C(=O)O)CC2)cc1OC1CCCC1 (stereo unspecified)
inactive: Potency [1] | Potency [2] | Potency [3] | Potency [6] | Potency [7] | Potency [4]

CCCc1cc(=O)[nH]c(=S)[nH]1
inactive: Potency [1] | Potency [8] | outcome [9] | Potency [10] | Potency [3] | Potency [6] | Potency [7] | Potency [4]

CS(=O)(=O)OCCCCOS(C)(=O)=O
inactive: Potency [1] | Potency [8] | outcome [9] | Potency [10] | Potency [6] | Potency [7] | Potency [4] | Potency [5]

CCOC(=O)C1=C[C@@H](OC(CC)CC)[C@H](NC(C)=O)[C@@H](N)C1
inactive: Potency [1] | Potency [2] | Potency [3] | Potency [4]

COc1cc2c(N3CCN(C(=O)Nc4ccc(OC(C)C)cc4)CC3)ncnc2cc1OCCCN1CCCCC1
active: Potency [6] 12300 nM | Potency [4] 18.8 µM and 25.8 µM and 16.6 µM
inactive: Potency [1] | Potency [8] | outcome [9] | Potency [3] | Potency [11] | Potency [7]

N=C(N)c1ccc2cc(OC(=O)c3ccc(N=C(N)N)cc3)ccc2c1
inactive: Potency [1] | Potency [8] | outcome [9] | Potency [10] | Potency [3] | Potency [6] | Potency [7] | Potency [4]

CCCS(=O)c1ccc2nc(NC(=O)OC)[nH]c2c1 (stereo unspecified)
active: Potency [4] 4.22 µM and 8.17 µM
inactive: Potency [1] | Potency [8] | outcome [9] | Potency [10] | Potency [3] | Potency [7]

O=C(NOCC1CC1)c1ccc(F)c(F)c1Nc1ccc(I)cc1Cl
inactive: Potency [1] | Potency [8] | Potency [10] | Potency [2] | Potency [3] | Potency [6]
active: Potency [7] 617 nM | Potency [4] 8.41 µM and 23 µM

COc1cc2nc(N3CCN(C(=O)C4CCCO4)CC3)nc(N)c2cc1OC (stereo unspecified)
inactive: Potency [8] | outcome [9] | outcome [12] | Potency [10] | Potency [2] | Potency [3] | Potency [11] | Potency [7]
active: Potency [4] 11.9 µM

CCC1=C(C)CN(C(=O)NCCc2ccc(S(=O)(=O)NC(=O)NC3CCC(C)CC3)cc2)C1=O (stereo unspecified)
inactive: Potency [1] | Potency [8] | Potency [10] | Potency [2] | Potency [3] | Potency [6] | Potency [4]

CC(C)c1nc(CN(C)C(=O)N[C@H](C(=O)N[C@@H](Cc2ccccc2)C[C@H](O)[C@H](Cc2ccccc2)NC(=O)OCc2cncs2)C(C)C)cs1
inactive: Potency [8] | outcome [9] | Potency [10] | Potency [2] | Potency [3]

Nc1nc(Cl)nc2c1ncn2[C@H]1C[C@H](O)[C@@H](CO)O1
inactive: Potency [1] | Potency [2] | Potency [3] | Potency [6]
active: Potency [4] 0.0468 µM | Potency [5] 41.7 nM

CC(C)(S)[C@@H](N)C(=O)O
inactive: activity change, negative = inhibition [1] -26.4% [at 5.1 µM] | Potency [2] | outcome [4] inactive [at 4.96 µM] | outcome [5] inactive [at 4.96 µM]

Clc1ccc(C(Cn2ccnc2)OCc2c(Cl)cccc2Cl)c(Cl)c1 (stereo unspecified)
active: Potency [4] 21.1 µM and 18.6 µM
inactive: Potency [1] | Potency [8] | outcome [9] | Potency [10] | Potency [3]

Nc1ncn([C@H]2C[C@H](O)[C@@H](CO)O2)c(=O)n1
inactive: Potency [1] | Potency [8] | outcome [9] | Potency [3] | Potency [11] | Potency [6] | Potency [7]
active: Potency [4] 266 nM and 742 nM | Potency [5] 133 nM and 1.18 µM

N[C@@H](Cc1cc(I)c(Oc2cc(I)c(O)c(I)c2)c(I)c1)C(=O)O
inactive and 749 nM (active): Potency [3]
inactive: Potency [1] | outcome [9] | Potency [10] | Potency [2] | Potency [11] | Potency [6] | Potency [4]
